# Screens: PubChem BioAssay, National Center for Advancing Translational Sciences (NCATS)
# HCMV antiviral = qHTS Assay for inhibitors of the human cytomegalovirus (HCMV). HFF cells, HCMV-luciferase reporter, 72 h; active compounds read low. activity change, negative = inhibition, % at 57.5 µM. 4.5% of 410,000 active; in the data active means activity change below about -60%; inconclusive means no clear call, values can overlap the other calls; inactive means above about -39%; further: on the % scale 0 is the no-effect control and ±100 the full control effect
#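 Two compound doses tested in HFFs infected with HCMV-luciferase, MOI 1 PFU/cell, 72 h at 37C. Lysate luminescence read with OneGlo; data normalized against buffer-only and 10uM Salinomycin inhibitor controls.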
# Cycloheximide cs = Cycloheximide Counterscreen for Small Molecule Inhibitors of Shiga Toxin; cell reporter, cycloheximide protein synthesis inhibition counterscreen; max response, %; 12% of 300,000 active; in the data active means max response mostly above about 13%, no sharp cut-off; inactive means mostly below about 14%; further: read at 38.3 µM for the half of the compounds with a filed dose; 0% is about no effect
# Shiga inhibitor = A qHTS for Small Molecule Inhibitors of Shiga Toxin; Vero cells, Shiga toxin protein synthesis inhibition reporter; inhibition, % at 38.7 µM; 9.2% of 290,000 active; in the data active means inhibition mostly above about 28%, no sharp cut-off; inactive means mostly below about 43%; further: 0% is about no effect
# Pf growth 48h = Primary qHTS for delayed death inhibitors of the malarial parasite plastid, 48 hour incubation | P. falciparum luciferase growth in erythrocytes, 48 h | 5.9% of 310,000 active | AID 504832, 2011 | Potency, µM (doses to about 28.7 µM), for inactives: at the top dose activity change, negative = inhibition, hits mostly inhibitors; further: potency means the concentration at half of the fitted maximal effect; on the % scale 0 is the no-effect control and ±100 the full control effect
#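 In quantitative HTS format, infected erythrocytes bearing luciferase-reporter parasites were treated for a single generation at 37 C. Luminescence after adding detection reagent served as the growth measure.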
# Pf growth 96h = Primary qHTS for delayed death inhibitors of the malarial parasite plastid, 96 hour incubation | AID 504834, 2011 | Potency, µM (titrated, usually from 28.7 µM), without a hit: at the top dose activity change, negative = inhibition, actives largely listed as inhibitors | 6.9% of 320,000 active | P. falciparum luciferase reporter growth, 96 h; further: potency means the concentration at half of the fitted maximal effect; on the % scale 0 is the no-effect control and ±100 the full control effect
#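 Cell-based qHTS: luciferase-tagged P. falciparum in erythrocytes (2% hematocrit, 0.05% parasitemia final) incubated with compounds for 96 hours, 37 C, 5% CO2; luciferase detection reagent then added and luminescence measured.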
# * hit, by the source's call; i = inactive; ? = inconclusive; . = no result given; [ ] = dose if it differs, or a comment. Only some compounds are listed: those with a hit (about 20% of all), similar ones and a draw of the others. Unless noted, the call rests on the fitted dose curve; in most records, active means well fitted inhibition curve with a large enough effect; inconclusive means small, poorly fitted or top-dose-only effect, or another doubt; inactive means no such curve, though single readings can be large or run the other way.
SMILES,HCMV antiviral,Cycloheximide cs,Shiga inhibitor,Pf growth 48h,Pf growth 96h
O=c1c2ccccc2c(C=NCCCN2CCOCC2)c(O)n1Cc1ccc2c(c1)OCO2,47,-1,-10,?,?
COc1ccc(C(=O)c2oc3ccccc3c2NC(=O)COc2ccccc2)cc1,-26,.,.,.,.
COc1cc(Cl)c(C)cc1NC(=O)c1ccc(S(C)(=O)=O)cc1,-39,-2,-8,-2%,-4%
O=C(OCc1ccccc1)/C(=C/c1ccccc1Cl)NC(=O)c1ccco1,-9,10,-4,15%,54%
COC(=O)c1ccccc1COc1cccn2c(N(C)CC3CC3)c(C)nc12,-99*,.,.,.,.
CCCSc1ccc2nc(-c3ccccc3)cn2c1,-64*,17,12,-24%,0%
COc1cccc(CN(CC2CCCO2)C(=O)c2cc3ccccc3oc2=O)c1 (stereo unspecified),-10,44*,77*,-7%,-2%
O=[N+]([O-])c1cccc(-c2nn(-c3ccccc3)cc2CO)c1,-12,12*,27,15%,0.47µM*
Cc1ccc(N(CC(=O)NCC2CCCO2)C(=O)CCC(=O)Nc2cc(C)on2)cc1 (stereo unspecified),0,-3,-9,9%,-5%
COc1ccc(NC(=O)c2cccc(OC(=S)N3CCOCC3)c2)cc1,-6,6,21,?,49%
CCOc1ccc2c(c1)sc1nc(=O)n(-c3ccc(Cl)c(Cl)c3)c(=O)n12,-16,.,.,.,.
C[C@H]1CN([C@@H](C)CO)C(=O)CCCn2nncc2CO[C@H]1CN(C)C(=O)Nc1ccc2c(c1)OCO2,-2,.,.,.,.
CCOc1ccc(NC(=O)CCc2nnc3ccc(N4CCC(C)CC4)nn23)cc1,?,7,-12,9.3µM*,?
Cc1ccc(N2CC(C(=O)Nc3cccnc3)CC2=O)cc1C (stereo unspecified),-18,-7,-6,19%,24%
Cc1ccc(C(=O)CSc2nnc(-c3ccccc3N)n2C)cc1,-26,65*,94*,-2%,16%
COc1ccc2cc(C(=O)N3CCN(Cc4ccc5c(c4)OCO5)CC3)[nH]c2c1,0,5,-1,10%,13µM*
COc1ccccc1NC(=O)Cn1c(=O)n(Cc2ccccc2)c(=O)c2ccccc21,-16,.,.,.,.
CCCC(c1nnnn1C(C)(C)CC)N1CCN(C(=O)c2ccco2)CC1 (stereo unspecified),?,-10,14,-10%,?
CC(C)C[C@@H](CO)N1CCN(C)CCC1=O,-28,-2,9,-17%,-35%
COc1ccc(-c2csc(Nc3ncccn3)n2)cc1C,68,31*,48*,93%,16%
O=C(CSc1nccc(=O)[nH]1)Nc1ccc(Oc2ccccc2)cc1,-29,-4,.,19%,?
COc1cc(-n2nc(C)c3c2OC(N)=C(C#N)C3c2ccccc2)c(Cl)c(Br)c1O (stereo unspecified),.,-3,14,-11%,-26%
COc1ccc(-c2cn(-c3ccccc3)nc2CO)cc1,25,37*,111*,57%,110%
O=S1(=O)N(Cc2ccccc2F)CCCN1Cc1c(F)cccc1Cl,?,-2,20,10%,-5%
O=C(O)c1cc(NCc2cccs2)ccc1N1CCOCC1,17,-4,-7,18%,-17%
SMILES,HCMV antiviral,Cycloheximide cs,Shiga inhibitor,Pf growth 48h,Pf growth 96h
COc1ccc(CNC(=O)CN2C(=O)COc3ccc(S(=O)(=O)N4CCC(C)CC4)cc32)cc1,?,0,-2,-14%,13µM*
COc1cccc(/C=C2/Sc3ccc(C(=O)NCCN4CCCCCC4)cc3NC2=O)c1,-70*,-3,-6,?,?
COc1ccccc1CNC(c1ccccc1)c1ccccc1,36,-5,-7,0%,?
COc1cccc(NS(=O)(=O)c2ccc3c(c2)CCN3C(C)=O)c1,-64*,-1,-12,?,?
CC(=O)N1CCc2cc(S(=O)(=O)NC(CC(C)C)C(=O)Nc3cc(C(=O)O)ccc3C)ccc21 (stereo unspecified),17,-2,-4,2%,0.29µM*
Cc1ccc(-c2cc(C(=O)Nc3cccnc3)c3ccccc3n2)o1,115,8,7,.,4.7µM*
COC(=O)C1=C(c2ccc3ccccc3c2)C[C@@H]2CC[C@H]1N2C,-15,.,.,?,10%
CCCCCc1c(-c2cccc(OC)c2)ncn1CCc1ccccc1OC,-95*,.,.,.,.
CN1CCN(C(=S)NC(=O)/C=C/c2cccc3ccccc23)CC1,-16,-1,13,4%,13%[5.75 µM]
Cc1c(C(=O)N2CCOCC2)sc2nc(-c3ccccc3)cn12,50,21*,43*,.,.
Cc1cc(OCCCCCNCCO)cc(C)c1Cl,?,1,-9,.,13µM*
CCOc1cc(S(=O)(=O)n2ccnc2)ccc1Cl,-5,0,4,20%,3%
S=C(NCc1cccs1)Nc1cccc2ccccc12,-8,2,21,15%,0%
CCN(CC)S(=O)(=O)c1cccc(NC(=O)CSc2nc3ccccc3[nH]2)c1,?,-4,-9,-18%,?
CC(=O)N1CCOc2cc(S(=O)(=O)Nc3cccc(C(F)(F)F)c3)c(Cl)cc21,-19,.,.,13µM*,?
COc1cc(C)cc(CN2CC=C(c3ccccc3)CC2)c1O,34,0,24,1.2µM*,?
COc1ccc(-c2nn(-c3ccccc3)cc2CO)cc1,3,61*,164*,105%,11%
COc1ccc(C2C(=O)N(C3CCCCC3)CC(=O)N2CC2COc3ccccc3O2)cc1 (stereo unspecified),-34,-1,-7,?,?
COCCSc1nc(N)c2c3c(sc2n1)CN(C)CC3,29,10,16,5.2µM*,3.7µM*
CCCCNCc1cccn1-c1ccccc1,-30,-2,-7,-18%,18%
COc1c(F)c(F)cc2c(=O)c(C(=O)O)cn(C3CC3)c12,-61*,-2,-5,5%[0.00184 µM],31%
Cc1cc(NC(=O)CSc2nc3ccccc3c(=O)n2Cc2ccc(F)cc2)no1,16,-5,-5,?,12µM*
COC(=O)CSc1nc2c(c(-c3ccco3)c1C#N)CCCC2,.,9,2,1.9µM*,.
Clc1ccc2c(c1)-n1cc(-c3ccccc3)nc1CO2,107,.,.,.,.
CCc1cccc(C)c1NC(=O)CCS(=O)(=O)c1cc(Br)cc2c1N(C(=O)C1CC1)CC2,-22,.,.,.,.
CN(CCc1ccccc1)C(=O)c1ccc(NC(=O)Cc2ccc(NC(=O)C3CCCN(C(=O)C4CCC4)C3)cc2)cc1 (stereo unspecified),-70*,.,.,.,.
COc1ccc(-c2nn(-c3ccccc3)cc2N)cc1,-11,61*,183*,198%,33%
O=C(Nc1ccc(Cl)cc1)OCc1cn(-c2ccc(Cl)cc2)nn1,0,-3,23,57%,87%
